# Bioassay records deposited in PubChem by National Center for Advancing Translational Sciences (NCATS).
# In the library only some 3.1% were active in any assay of this set; here they are far more common.
# p53null 39C tox: selectivity test: cytotoxicity in p53 null cells, nonpermissive temperature; H1299 p53-null (neo) cells, 39C, ATPlite viability, 24 h; Potency, µM (highest dose often 46.1 µM), for the others: at the highest dose activity, negative = cell killing, usual class: cytotoxic; 55,000 compounds, 0.97% hits; AID 904;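 note: potency is the fitted concentration of half-maximal effect; 0% = DMSO only and -100% = full killing by 100 µM tamoxifen; nearly all actives have a fitted effect of over 50% in size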
#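 Concentration-response (up to 46 uM) was run for 24 h at the nonpermissive 39C on H1299-p53A138V or H1299-neo cells. ATP content was measured with ATPlite luminescence. AC50 values were Hill-modeled after normalizing between DMSO and 100 uM tamoxifen killing.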
# PMP22 txn prim: modulators of PMP22 gene transcription in S16 Schwann cells | S16 Pmp22-F2sN Schwann cells, FLuc/NLuc coincidence luminescence, 24 h | Potency, µM (top dose mostly 57.5 µM), for inactives: at the top dose activity change, negative = inhibition, hits mostly inhibitors | 43,000 compounds, 2% hits; active = clear falling dose curves in both reporters; inconclusive = both reporters move, but less clearly or upward; inactive = either reporter flat; the % is the NLuc reporter signal; note: potency is the fitted concentration of half-maximal effect; % is set by controls: 0 for no effect and ±100 for the full control effect
#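 Schwann cells carrying the coincidence reporter were exposed to library compounds for 24 h at 37C, then lysed and read for FLuc and, after quenching, NLuc luminescence on a CCD imager.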
# S16 F2sN tox: toxic to S16 Pmp22-F2sN Schwann cells; S16 Pmp22-F2sN Schwann cells viability, CellTiter-Glo, 24 h; 43,000 compounds, 0.48% hits; Potency, µM (doses to about 57.5 µM), for inactives: at the highest dose activity change, negative = cytotoxicity, hits mostly cytotoxic; note: potency is the fitted concentration of half-maximal effect; % is set by controls: 0 for no effect and ±100 for the full control effect; nearly all actives have a fitted effect of over 65% in size
#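 S16 Pmp22-F2sN Schwann cells (500-1,000/well) in phenol-red-free DMEM with 10% FBS received 23 nL compound by pin tool for 24 h at 37 °C. Viability was then read as CellTiter-Glo luminescence after 15 min at room temperature.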
# mTORC1 inh: reduces mTORC1 signaling in Tsc2 and p53 null MEF cells. Tsc2-/- p53-/- MEF, phospho-rpS6 immunofluorescence/PI, 24 h. Potency, µM (doses to about 38.3 µM), without a hit: top-dose activity change, negative = inhibition, hits mostly inhibitors. 44,000 compounds, 0.78% hits. AID 493208;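 note: potency is the fitted concentration of half-maximal effect; plate controls were DMSO for no effect and rapamycin for full effect; nearly all actives have a fitted effect of over 50% in size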
#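 Plate MEFs (Tsc2-/-, p53-/-, empty vector) in DMEM/10% FBS; after 24 h add compound, incubate 24 h at 37 degree Celsius; fix in PFA/TX-100, block, stain phospho-rpS6 and 10 uM PI; scan at 488 nm; report % positive cells.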
# p53null 32C kill: kills p53 null cells at the permissive temperature; H1299-neo p53 null cells, ATP luminescence, 24 h, 32C; Potency, µM (highest dose often 46.1 µM), inactives show top-dose activity change, negative = cytotoxicity, most hits filed as cytotoxic; 55,000 compounds, 0.62% hits; AID 903;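 note: potency is the fitted concentration of half-maximal effect; 0% = DMSO only and -100% = full killing by 100 µM tamoxifen; nearly all actives have a fitted effect of over 55% in size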
#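 Cells lacking p53 (H1299-neo) are plated at 600 per well and allowed to settle overnight at 37C. Test compounds (up to 46 uM) are added and held 24 hours at 32C, then ATP is quantified by luminescence.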
# OvCa metastasis: blocks SKOV3ip1 adhesion and invasion in omental model | 46,000 compounds, 0.1% hits | Potency, µM (highest dose often 45.8 µM), for the others: at the top dose activity change, negative = inhibition, most hits filed as inhibitors | SKOV3ip1-GFP adhesion/invasion on 3D omental model, fluorescence;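 note: potency is the fitted concentration of half-maximal effect; plate controls were DMSO wells for no effect and tomatine positive control wells for full effect; nearly all actives have a fitted effect of over 65% in size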
#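 A 3D layer of primary human omental fibroblasts, mesothelial cells, fibronectin and collagen I, grown 48 hr, received SKOV3ip1-GFP cells in serum-free medium plus compounds at 0.36-46 umol/L. After 2 hr RT and 16 hr 37 C, fixed adherent GFP cells were counted; normalized to DMSO and tomatine.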
# NLuc sat counter: counter-screen for PMP22 expression modulators: NanoLuc inhibition, saturating substrate; shares compounds with PMP22 txn prim; Secreted NLuc enzyme (filtered S16 cell medium), Nano-Glo luminescence; Potency, µM (series often up to 57.5 µM), for the others: at the highest dose activity change, negative = inhibition, usual class: inhibitors; 690 compounds, 4% hits; note: potency is the fitted concentration of half-maximal effect; % is set by controls: 0 for no effect and ±100 for the full control effect
# NLuc Km ctr: inhibits NanoLuc under Km conditions, PMP22 counter-screen. shares compounds with PMP22 txn prim. secreted NLuc enzyme, coelenterazine luminescence, Km conditions. Potency, µM (doses to about 57.5 µM), without a hit: at the highest dose activity change, negative = inhibition, actives largely listed as inhibitors. 690 compounds, 5% hits. AID 1508639; note: potency is the fitted concentration of half-maximal effect; % is set by controls: 0 for no effect and ±100 for the full control effect
# FLuc counter: inhibits firefly luciferase, PMP22 counter-screen; shares compounds with PMP22 txn prim; purified P. pyralis FLuc, luminescence, 10 min; Potency, µM (titrated, usually from 57.5 µM), inactives show top-dose activity, negative = inhibition, most hits filed as inhibitors; 690 tested, under 10 active; AID 1508640; note: % of control where 0% means no effect
# Target sequence (P08659 whole entry, looked up): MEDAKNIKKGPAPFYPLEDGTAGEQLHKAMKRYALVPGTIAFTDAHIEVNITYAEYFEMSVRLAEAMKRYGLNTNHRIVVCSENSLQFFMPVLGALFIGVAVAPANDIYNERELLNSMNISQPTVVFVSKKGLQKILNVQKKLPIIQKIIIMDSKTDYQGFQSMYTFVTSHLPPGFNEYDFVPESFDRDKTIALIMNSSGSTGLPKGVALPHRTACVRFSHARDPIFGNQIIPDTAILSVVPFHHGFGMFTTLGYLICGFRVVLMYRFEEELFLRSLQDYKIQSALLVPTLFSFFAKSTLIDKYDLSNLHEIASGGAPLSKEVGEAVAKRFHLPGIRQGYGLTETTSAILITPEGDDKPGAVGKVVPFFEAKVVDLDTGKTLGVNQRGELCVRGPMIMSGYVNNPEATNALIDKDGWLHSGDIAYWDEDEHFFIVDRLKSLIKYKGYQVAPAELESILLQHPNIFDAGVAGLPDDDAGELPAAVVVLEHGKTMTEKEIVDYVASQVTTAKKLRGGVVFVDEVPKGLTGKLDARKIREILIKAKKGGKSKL
# S16 viab conf: confirmation of cytotoxicity in S16 Pmp22-F2sN Schwann cells (luciferase reporters placed in the Pmp22 gene) | 690 compounds, 7% hits | S16 Schwann cells viability, CellTiter-Glo ATP luminescence, 24 h | Potency, µM (top dose mostly 57.5 µM), for the others: top-dose activity change, negative = viability loss, hits mostly cytotoxic | shares compounds with PMP22 txn prim; note: potency is the fitted concentration of half-maximal effect; % is set by controls: 0 for no effect and ±100 for the full control effect
# PMP22 txn conf: confirmation of modulators of PMP22 gene transcription in S16 cells; 690 compounds, 22% hits; AID 1508646; S16 Schwann cells Pmp22-F2sN, dual luciferase, 24 h; Potency, µM (doses to about 57.5 µM), for the others: at the highest dose activity change, negative = inhibition, most hits filed as inhibitors; shares compounds with PMP22 txn prim; active = clear falling dose curves in both reporters; inconclusive = both reporters move, but less clearly or upward; inactive = either reporter flat; the % is the FLuc reporter signal; note: potency is the fitted concentration of half-maximal effect
# PMP22 HiBiT cnf: confirmation of modulators of rat PMP22 protein expression. shares compounds with PMP22 txn prim. S16 Schwann cells Pmp22-HiBiT, luminescence, 48 h. Potency, µM (top dose mostly 27.9 µM), without a hit: at the top dose activity change, negative = inhibition, hits mostly inhibitors. 95 tested, under 10 active. AID 1508647
# Target sequence (P25094 whole entry, looked up): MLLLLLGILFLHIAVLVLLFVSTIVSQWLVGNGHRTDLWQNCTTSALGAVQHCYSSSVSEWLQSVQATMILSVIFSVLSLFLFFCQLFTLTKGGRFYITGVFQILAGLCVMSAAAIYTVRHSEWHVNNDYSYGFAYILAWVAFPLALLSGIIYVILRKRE
# Starred values were filed as active, the others as inactive; i = inactive; ? = inconclusive; · = no result shown; [ ] = remark or other dose. Unless noted, calls come from the whole dose curve; as a rule, active = well fitted curve in the direction sought with a large enough effect; inconclusive = small, poorly fitted or top-dose-only effect, or another doubt; inactive = no such curve, though single readings can be large; an effect the other way counts as inactive or inconclusive.
SMILES,p53null 39C tox,PMP22 txn prim,S16 F2sN tox,mTORC1 inh,p53null 32C kill,OvCa metastasis,NLuc sat counter,NLuc Km ctr,FLuc counter,S16 viab conf,PMP22 txn conf,others
CCc1ccc(NC(=O)Cn2c(=O)n(-c3ccc(OC)cc3)c(=O)c3ccc(C(=O)NCc4ccc(C)cc4)cc32)cc1,?,13µM*,-8%,?,?,1%,-2%,6%,-1%,?,12µM*,PMP22 HiBiT cnf=?
Cc1nnc(N2CCCC(C(=O)NCc3ccccc3)C2)c2nn(-c3ccccc3)c(C)c12 (stereo unspecified),2%,-5%,-4%,-2%,0%,i,·,·,·,·,·,
O=C(COc1ccc(F)cc1)NCCc1nc2ccccc2[nH]1,-12%,-5%,-1%,-12%,14%,3%,·,·,·,·,·,
CCc1ccccc1NC(=O)Cn1c(=O)n(Cc2ccc3c(c2)OCO3)c(=O)c2ccc(C(=O)NC3CCCCC3)cc21,31%,12µM*,12%,0%,1%,-11%,1%,5%,4%,-29%,11µM*,
COc1ccc(OC)c(CNC(=O)c2c(C)oc3ncn(CC(C)C)c(=O)c23)c1,-8%,10µM*,?,1%,5%,0%,?,?,3%,-16%,?,
CCOc1ccccc1Nc1sc(C(=O)c2ccccc2)c(N)c1S(=O)(=O)c1ccc(C)cc1,21%,2.8µM*,?,5%,12%,?,-6%,6%,5%,17%,?,
Fc1ccc(CNc2ncnc3ccc(F)cc23)cc1,·,·,·,·,·,2%,·,·,·,·,·,
Cc1cccc(-n2c(=O)c3c(c4cc(C)ccc4n3C)n(CC(=O)NCCC3=CCCCC3)c2=O)c1,-14%,?,0%,-6%,-2%,2%,2%,12%,5%,?,17µM*,PMP22 HiBiT cnf=4%
Cc1c(C(=O)Nc2ccccc2Cl)oc2ccc(S(=O)(=O)N3CCCCC3)cc12,18%,14µM*,2%,-4%,-5%,i,-1%,2%,4%,-4%,?,
Cc1c(C(=O)OC2CCCCC2)[nH]c2c1C(=O)CC(c1ccccc1Cl)C2 (stereo unspecified),-7%,6µM*,?,?,17%,2%,-19%,?,-19%,-18%,-45%,
CN(C)Cc1c(C(=O)NCCOc2ccc(C(=O)NO)cc2)oc2ccccc12,·,·,·,·,·,-11%,·,·,·,·,·,
N#CC1(c2cccc(C(=O)Nc3cc(Oc4ccc5nc(NC(=O)C6CC6)sc5n4)ccc3F)c2Cl)CC1,·,·,·,·,·,16%,·,·,·,·,·,
C[C@@H](CN1CC(=O)NC(=O)C1)N1CC(=O)NC(=O)C1,·,·,·,·,·,-10%,·,·,·,·,·,
Cc1ccc(C)c(N2CCN(CCCNC(=O)Cn3c(-c4cccs4)cc4ccccc43)CC2)c1,?,13µM*,?,?,?,?,-4%,-5%,-1%,?,?,PMP22 HiBiT cnf=15%
Cc1cc(SCc2sc(-c3ccc(C(F)(F)F)cc3)nc2C)ccc1OCC(=O)O,·,·,·,·,·,21%,·,·,·,·,·,
COC[C@H](NC(=O)c1cnc(C)s1)C(=O)N[C@@H](COC)C(=O)N[C@@H](Cc1ccccc1)C(=O)[C@@]1(C)CO1,·,·,·,·,·,-9%,·,·,·,·,·,
CCOC(=O)c1c(NC(=O)c2ccc(S(=O)(=O)N3CCC(C)CC3)cc2)sc2c1CCN(C)C2,-2%,18µM*,?,15µM*,-26%,?,?,?,6%,?,18µM*,
COc1ccc2oc(=O)c(-c3nc4ccc(C)cc4[nH]3)cc2c1,-20%,?,-29%,-5%,-12%,6%,·,·,·,·,·,
COc1ccccc1CNC(=O)CSc1nnc(C)c2c(C)n(-c3ccccc3)nc12,7%,15µM*,?,0%,9%,-2%,?,4%,-3%,-1%,?,PMP22 HiBiT cnf=?
CCOc1ccc2oc(=O)cc(CN3CCN(Cc4ccc(F)cc4)CC3)c2c1,-9%,14µM*,?,-5%,-5%,-6%,-9%,9%,-3%,-9%,-17%,
CC1=C(C(=O)Nc2cc3cn[nH]c3cc2F)C(c2ccc(Cl)cc2F)N=C(c2ccnc(Cl)c2)N1 (stereo unspecified),·,·,·,·,·,17%,·,·,·,·,·,
N#Cc1nc(-c2ccc(COc3ccccc3)o2)oc1NCc1ccccc1,?,-5%,2%,-14%,-7%,5%,·,·,·,·,·,
COc1cc(N2CCC(N3CCN(C)CC3)CC2)ccc1Nc1ncc(Cl)c(Nc2ccccc2S(=O)(=O)C(C)C)n1,·,·,·,·,·,-7%,·,·,·,·,·,
COC(=O)c1c(-c2ccc(Cl)cc2)noc1N1CCN(c2ccc(F)cc2)CC1,?,3.8µM*,8%,0%,-3%,-5%,-1%,1%,-1%,?,13µM*,PMP22 HiBiT cnf=76%
